Source: PubChem BioAssay AID504799 (The Scripps Research Institute Molecular Screening Center, 2011)
The list shows a part of the results. Values without a mark were called inactive. The source made the active and inactive calls.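 The calls were made as follows: active = mean activation over triplicate runs exceeds the adjusted cutoff derived for the parent primary screen (cut at about 19% in these data); inactive = the rest.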

test: FP signal interference without PKA proteins, confirmation, artefact control for PKA-R1A activator project, biochemical, fluorescence polarization, triplicate (AID 504799); settings: Cy5-IP20 peptide alone, fluorescence polarization artifact counterscreen; at 11.4 µM; stronger effect = higher value;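 also: no PKA protein present so any polarization rise reflects compound interference; 0% = tracer peptide mix alone and 100% = mix with added PKA catalytic subunit; higher means stronger polarization artifact and likely false positive in parent screen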

SMILES | activation
N#Cc1ccccc1CN1C(=O)S/C(=C/c2cccn2-c2cccc(C(=O)O)c2)C1=O | 19.3% (active)
CN(C(=O)CSc1nnc(Nc2ccccc2)s1)C1CCS(=O)(=O)C1 (stereo not given) | 0.22%
CCCC(=O)Nc1ncnc2c1ncn2[C@@H]1O[C@@H]2OP(=O)(O)OC[C@H]2[C@H]1OC(=O)CCC | 0.15%
Cc1ccc2nc3c(cc(C(=O)NCCc4ccccc4)c(=N)n3CC3CCCO3)c(=O)n2c1 (stereo not given) | 4%
COc1ccccc1N1CC(C(=O)Nc2nnc(SCC(=O)NC(C)C)s2)CC1=O (stereo not given) | -0.21%
COc1ccc(NC(=O)c2ccc(C#CC(C)(C)O)cc2)cc1 | -2.01%
O=C(Nc1ccc2c(c1)[C@@H]1C[C@@H](CC(=O)N3CCCCC3)O[C@@H](CO)[C@@H]1O2)NC1CCCCC1 | 3.18%
COc1ccc(CNc2nnnn2C)cc1 | 3.5%
CCC(Oc1ccccc1C)C(=O)Nc1ccc(S(=O)(=O)Nc2cc(C)on2)cc1 (stereo not given) | 2.96%
CCOc1cc(C(=O)Nc2c(C)ccc3nsnc23)cc(OCC)c1OCC | 3.5%
